# Results filed as inconclusive are left out. The source made the active and inactive calls.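 How the source made its calls, unless noted: active means normalized viability below 100% at a tested concentration; inactive means the rest.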
# How the values were obtained:
# [1] = phospholipid biosynthesis inhibitors in animal cells, primary screen, cell-based, LOPAC library, screen 4 (AID 1347384; call rule not given here); conditions: phospholipid biosynthesis inhibition screen, at 10 µM
# [2] = biological target: ATP-dependent translocase ABCB1 (Homo sapiens) (UniProt P08183); experiment: MDR1 (ABCB1) efflux transporter inhibition, cell-based (AID 377; in the data active means fluorescence slope change above about 50%); conditions: MDR1-expressing cells, fluorescent substrate accumulation slope; stronger effect = higher value; concentration not given here
# [3] = survival rescue of mitochondrial mutant cells in low glucose, primary screen, MELAS cybrids, Rieske KO mouse fibroblasts, CellTiter-Glo (AID 1508586;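 active means mean z-score across replicates of 1.96 or higher in either the MELAS or the Rieske mutant cell line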;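 further: z relative to plate mean and SD of compound and empty wells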)
# [4] = inhibitors of Cryptococcus chitosan production, flow cytometry, Cibacron Brilliant Red staining (AID 1347148; call rule not given here;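 further: compound exposure lasted three days at 37 degrees C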); conditions: Cryptococcus neoformans chitosan, stronger effect = lower value; at 10 µM unless noted
# [5] = liver-stage malaria parasite growth inhibition, primary screen, cell-based, HepG2, luciferase luminescence, HepG2 viability (AID 624349; in the data active means parasite load remaining mostly below about 12%, no sharp cut-off; inactive means mostly above about 10%;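 further: 100% = mean of DMSO negative control wells on the same plate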); conditions: P. berghei liver stage in HepG2, luciferase luminescence, concentration not given here; parasite load remaining: stronger effect = lower value; viability: measured here: HepG2 viability without parasites
# [6] = ovarian cancer cell viability with rucaparib, profiling panel, oncology-focused library, rucaparib conditional (AID 1508598); conditions: patient-derived ovarian cancer cells, CellTiter-Glo viability, 144 h, stronger effect = lower value
# [7] = circadian clock period modulators, cell-based, LOPAC library, luminescence reporter (AID 2774; call rule not given here;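 further: values are relative to mean of DMSO wells on each plate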); conditions: circadian reporter cells, at 7 µM, actives lie on both sides
# [8] = biological target: NAD(+) hydrolase SARM1 (Homo sapiens) (UniProt Q6SZW1); experiment: SARM1 TIR NADase inhibitors, cell lysate, NAD-Glo luminescence (AID 1508614;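 active means compound whose remaining NAD level is above about 45 nM, limit read from the data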); conditions: SAM-TIR HEK293T lysate NADase, at 1 µM, stronger effect = higher value
# [9] = biological target: Mitogen-activated protein kinase 7 (Homo sapiens) (UniProt Q13164); experiment: ERK5 transactivation activators in reporter cells, primary screen, cell-based, HTS (AID 1508626;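 active means luciferase signal above three times the same-plate solvent-only control wells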;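 further: luciferase driven by Gal4-ERK5 fusion binding five Gal4 sites before minimal TATA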); conditions: HeLa Gal4-ERK5 transactivation, 18 h, at 5 µM, stronger effect = higher value
# [10] = MELAS cybrid survival, CellTiter-Glo 48 h, stronger effect = higher value
# [11] = Rieske KO mouse fibroblast survival, CellTiter-Glo 72 h
# [12] = at 0.000305 µM, OCI-C5x cells, with rucaparib 10 µM, 100% = cells with rucaparib alone
# [13] = at 0.000305 µM, OCI-C5x cells, without rucaparib
# [14] = at 0.000305 µM, OCI-P5x cells, with rucaparib 20 µM, 100% = cells with rucaparib alone
# [15] = at 0.000305 µM, OCI-P5x cells, without rucaparib
# [16] = at 0.00122 µM, OCI-C5x cells, with rucaparib 10 µM, 100% = cells with rucaparib alone
# [17] = at 0.00122 µM, OCI-C5x cells, without rucaparib
# [18] = at 0.00122 µM, OCI-P5x cells, with rucaparib 20 µM, 100% = cells with rucaparib alone
# [19] = at 0.00122 µM, OCI-P5x cells, without rucaparib
# [20] = at 0.00488 µM, OCI-C5x cells, with rucaparib 10 µM, 100% = cells with rucaparib alone
# [21] = at 0.00488 µM, OCI-C5x cells, without rucaparib
# [22] = at 0.00488 µM, OCI-P5x cells, with rucaparib 20 µM, 100% = cells with rucaparib alone
# [23] = at 0.00488 µM, OCI-P5x cells, without rucaparib
# [24] = at 0.0195 µM, OCI-C5x cells, with rucaparib 10 µM, 100% = cells with rucaparib alone
# [25] = at 0.0195 µM, OCI-C5x cells, without rucaparib
# [26] = at 0.0195 µM, OCI-P5x cells, with rucaparib 20 µM, 100% = cells with rucaparib alone
# [27] = at 0.0195 µM, OCI-P5x cells, without rucaparib
# [28] = at 0.0781 µM, OCI-C5x cells, with rucaparib 10 µM, 100% = cells with rucaparib alone
# [29] = at 0.0781 µM, OCI-C5x cells, without rucaparib
# [30] = at 0.0781 µM, OCI-P5x cells, with rucaparib 20 µM, 100% = cells with rucaparib alone
# [31] = at 0.0781 µM, OCI-P5x cells, without rucaparib
# [32] = at 0.313 µM, OCI-C5x cells, with rucaparib 10 µM, 100% = cells with rucaparib alone
# [33] = at 0.313 µM, OCI-C5x cells, without rucaparib
# [34] = at 0.313 µM, OCI-P5x cells, with rucaparib 20 µM, 100% = cells with rucaparib alone
# [35] = at 0.313 µM, OCI-P5x cells, without rucaparib
# [36] = at 1.25 µM, OCI-C5x cells, with rucaparib 10 µM, 100% = cells with rucaparib alone
# [37] = at 1.25 µM, OCI-C5x cells, without rucaparib
# [38] = at 1.25 µM, OCI-P5x cells, with rucaparib 20 µM, 100% = cells with rucaparib alone
# [39] = at 1.25 µM, OCI-P5x cells, without rucaparib
# [40] = at 5 µM, OCI-C5x cells, with rucaparib 10 µM, 100% = cells with rucaparib alone
# [41] = at 5 µM, OCI-C5x cells, without rucaparib
# [42] = at 5 µM, OCI-P5x cells, with rucaparib 20 µM, 100% = cells with rucaparib alone
# [43] = at 5 µM, OCI-P5x cells, without rucaparib
# NAD(+) hydrolase SARM1 (Homo sapiens), sequence (Q6SZW1 whole entry, looked up, the tested form may be a part): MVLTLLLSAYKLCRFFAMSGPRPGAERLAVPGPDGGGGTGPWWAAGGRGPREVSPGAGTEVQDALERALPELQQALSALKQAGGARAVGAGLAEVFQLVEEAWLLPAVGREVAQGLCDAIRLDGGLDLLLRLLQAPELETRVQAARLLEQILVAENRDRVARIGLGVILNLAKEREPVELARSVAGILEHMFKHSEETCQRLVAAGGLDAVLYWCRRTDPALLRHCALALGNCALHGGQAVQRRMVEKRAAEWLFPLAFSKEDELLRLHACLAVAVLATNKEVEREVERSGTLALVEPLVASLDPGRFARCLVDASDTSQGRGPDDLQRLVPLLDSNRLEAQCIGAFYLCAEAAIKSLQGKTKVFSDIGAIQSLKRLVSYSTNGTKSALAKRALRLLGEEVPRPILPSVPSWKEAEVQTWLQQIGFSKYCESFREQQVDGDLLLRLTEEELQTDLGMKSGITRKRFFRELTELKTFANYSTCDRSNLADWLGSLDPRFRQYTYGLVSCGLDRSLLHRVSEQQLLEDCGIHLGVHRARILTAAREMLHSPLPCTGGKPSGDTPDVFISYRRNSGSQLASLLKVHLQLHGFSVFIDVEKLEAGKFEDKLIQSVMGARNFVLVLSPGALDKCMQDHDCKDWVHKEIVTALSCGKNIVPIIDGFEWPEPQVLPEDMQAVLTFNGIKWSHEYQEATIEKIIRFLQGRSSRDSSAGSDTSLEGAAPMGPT
# ATP-dependent translocase ABCB1 (Homo sapiens), sequence (P08183 whole entry, looked up): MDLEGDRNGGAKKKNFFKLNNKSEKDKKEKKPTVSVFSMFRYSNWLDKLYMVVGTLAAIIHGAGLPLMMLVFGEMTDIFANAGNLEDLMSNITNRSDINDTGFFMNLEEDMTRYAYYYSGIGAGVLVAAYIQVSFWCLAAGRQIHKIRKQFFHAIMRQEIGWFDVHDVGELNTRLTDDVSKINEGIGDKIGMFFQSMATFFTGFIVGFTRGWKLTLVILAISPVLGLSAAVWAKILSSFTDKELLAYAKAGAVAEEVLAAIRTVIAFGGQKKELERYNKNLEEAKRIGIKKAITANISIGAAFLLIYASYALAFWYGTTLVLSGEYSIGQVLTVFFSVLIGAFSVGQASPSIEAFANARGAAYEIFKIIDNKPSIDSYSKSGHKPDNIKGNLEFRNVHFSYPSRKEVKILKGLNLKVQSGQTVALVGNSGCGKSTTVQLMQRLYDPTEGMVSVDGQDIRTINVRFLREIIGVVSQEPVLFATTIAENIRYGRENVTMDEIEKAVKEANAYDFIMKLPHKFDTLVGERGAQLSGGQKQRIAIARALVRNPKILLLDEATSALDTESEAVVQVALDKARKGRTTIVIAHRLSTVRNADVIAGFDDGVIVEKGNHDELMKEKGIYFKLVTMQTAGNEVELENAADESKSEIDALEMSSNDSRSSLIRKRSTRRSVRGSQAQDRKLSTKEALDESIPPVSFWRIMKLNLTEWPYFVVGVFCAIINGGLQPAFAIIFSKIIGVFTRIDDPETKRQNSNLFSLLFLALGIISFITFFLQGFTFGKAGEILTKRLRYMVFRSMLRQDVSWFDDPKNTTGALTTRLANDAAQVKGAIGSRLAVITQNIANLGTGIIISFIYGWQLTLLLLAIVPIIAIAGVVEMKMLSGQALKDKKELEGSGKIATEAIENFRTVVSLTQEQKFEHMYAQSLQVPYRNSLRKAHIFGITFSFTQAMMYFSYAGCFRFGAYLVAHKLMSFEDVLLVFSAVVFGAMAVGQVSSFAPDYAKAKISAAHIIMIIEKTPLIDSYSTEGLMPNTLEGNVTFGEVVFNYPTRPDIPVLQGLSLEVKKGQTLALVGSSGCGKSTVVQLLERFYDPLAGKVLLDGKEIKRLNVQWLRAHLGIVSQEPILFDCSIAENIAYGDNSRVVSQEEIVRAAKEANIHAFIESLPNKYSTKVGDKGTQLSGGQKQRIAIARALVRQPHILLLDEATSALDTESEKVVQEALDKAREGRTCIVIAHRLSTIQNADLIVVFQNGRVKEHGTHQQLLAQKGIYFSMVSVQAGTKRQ
# Mitogen-activated protein kinase 7 (Homo sapiens), sequence (Q13164 whole entry, looked up, the tested form may be a part): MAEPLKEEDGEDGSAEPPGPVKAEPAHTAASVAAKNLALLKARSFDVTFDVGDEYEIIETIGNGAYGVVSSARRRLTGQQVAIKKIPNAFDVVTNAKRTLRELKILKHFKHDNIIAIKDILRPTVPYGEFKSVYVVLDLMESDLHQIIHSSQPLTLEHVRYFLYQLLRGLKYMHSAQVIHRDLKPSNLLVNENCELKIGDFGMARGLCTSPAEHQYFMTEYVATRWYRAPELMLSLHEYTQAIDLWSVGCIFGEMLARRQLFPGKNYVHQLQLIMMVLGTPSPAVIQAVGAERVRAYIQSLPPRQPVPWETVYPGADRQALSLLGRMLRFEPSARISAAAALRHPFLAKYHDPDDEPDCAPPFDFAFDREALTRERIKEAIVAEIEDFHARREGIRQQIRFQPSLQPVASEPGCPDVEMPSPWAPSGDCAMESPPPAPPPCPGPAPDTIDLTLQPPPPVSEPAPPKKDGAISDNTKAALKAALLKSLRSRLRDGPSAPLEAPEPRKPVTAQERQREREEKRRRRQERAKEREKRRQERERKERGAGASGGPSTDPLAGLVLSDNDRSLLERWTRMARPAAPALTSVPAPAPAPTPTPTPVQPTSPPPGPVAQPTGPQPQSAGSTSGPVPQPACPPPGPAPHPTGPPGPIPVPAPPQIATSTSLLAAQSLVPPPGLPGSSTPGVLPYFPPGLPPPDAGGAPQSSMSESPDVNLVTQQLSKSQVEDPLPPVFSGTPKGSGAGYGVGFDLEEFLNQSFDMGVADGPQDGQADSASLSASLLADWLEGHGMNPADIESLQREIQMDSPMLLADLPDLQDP
compound,measurement,setting,value
[Cl][Pt].[NH2-].[NH2-].c1ccncc1,outcome,[1],inactive
CC[C@H](C)[C@H]1O[C@]2(C=C[C@@H]1C)C[C@@H]1C[C@@H](C/C=C(\C)C(O[C@H]3C[C@H](OC)C(O[C@H]4C[C@H](OC)[C@@H](O)[C@H](C)O4)[C@H](C)O3)[C@@H](C)/C=C/C=C3\CO[C@@H]4[C@H](O)C(C)=C[C@@H](C(=O)O1)[C@]34O)O2 (some centres undefined),fluorescence slope change,[2],61.5% (active)
same,z-score,[3]; [10],-1.19 (inactive)
same,z-score,[3]; [11],1.52
OC[C@@H]1O[C@H](n2cnc3cc(Cl)c(Cl)cc32)C(O)[C@@H]1O (some centres undefined),fold fluorescence,[4],3.08 [at 156.7 µM] (inactive)
COc1ccc(C(=O)OC2CCC3(C)C4CCC5C6(O)CC(O)C7(O)C(CN8CC(C)CCC8C7(C)O)C6(O)CC53OC24O)cc1OC (centres undefined),fold fluorescence,[4],11.6 [at 74.2 µM] (inactive)
CCCCCc1cc(O)c2c(c1)OC(C)(C)[C@H]1CCC(C(=O)O)=CC21 (some centres undefined),fold fluorescence,[4],7.25 (inactive)
C=C1[C@@H](C)[C@H]2[C@H](Cc3ccccc3)NC(=O)[C@]23[C@H](OC(C)=O)/C=C/[C@](C)(O)C(=O)[C@@H](C)C/C=C/[C@H]3[C@@H]1O,fold fluorescence,[4],11.8 [at 98.5 µM] (inactive)
CC(C)[C@@]1(O)[C@H](OC(=O)c2ccc[nH]2)[C@]2(O)[C@]3(C)C[C@@]4(O)O[C@]5([C@@H](O)[C@H](C)CC[C@@]35O)[C@]2(O)[C@@]41C,fold fluorescence,[4],3.48 [at 101.3 µM] (inactive)
N#CCCN,outcome,[1],inactive
CCN(CC)C(C)C(=O)c1ccccc1 (centres undefined),z-score,[3]; [10],0.648 (inactive)
same,z-score,[3]; [11],-0.333
CC(C)NC[C@H](O)c1ccc(N)c(C#N)c1,fold fluorescence,[4],4.74 [at 228 µM] (inactive)
CCCC[C@H](C)[C@H](OC(=O)C[C@H](CC(=O)O)C(=O)O)[C@@H](C[C@H](C)C[C@@H](O)CCCC[C@H](O)C[C@@H](O)[C@@H](C)N)OC(=O)C[C@@H](CC(=O)O)C(=O)O,fold fluorescence,[4],2.99 [at 69.3 µM] (inactive)
COC(=O)[C@]1(O)C[C@@H]2O[C@@]1(C)n1c3ccccc3c3c4c(c5c6ccccc6n2c5c31)C(=O)NC4,parasite load remaining,[5],43.2% (inactive)
same,viability,[5],53.6%
same,fold fluorescence,[4],6.41 [at 10.7 µM] (inactive)
CCNC(=O)[C@@H]1O[C@H](n2cnc3c(N)ncnc32)C(O)[C@@H]1O (some centres undefined),fold fluorescence,[4],4.97 [at 162.2 µM] (inactive)
CCCCCCCCCCCCCCCC(=O)OC[C@@H](COP(=O)([O-])OCC[N+](C)(C)C)OC(C)=O,fold fluorescence,[4],4.75 (inactive)
C/C(=C\c1csc(C)n1)[C@H]1C[C@@H]2O[C@@H]2CCC[C@H](C)[C@H](O)[C@@H](C)C(=O)C(C)(C)[C@H](O)CC(=O)O1,viability,[6]; [12],72.1% (active)
same,viability,[6]; [13],52.1% (active)
same,viability,[6]; [14],73.7% (active)
same,viability,[6]; [15],30% (active)
same,viability,[6]; [16],41.4% (active)
same,viability,[6]; [17],28.8% (active)
same,viability,[6]; [18],57.4% (active)
same,viability,[6]; [19],15.9% (active)
same,viability,[6]; [20],27.2% (active)
same,viability,[6]; [21],23.1% (active)
same,viability,[6]; [22],51% (active)
same,viability,[6]; [23],16.8% (active)
same,viability,[6]; [24],29.1% (active)
same,viability,[6]; [25],22% (active)
same,viability,[6]; [26],53.1% (active)
same,viability,[6]; [27],17% (active)
same,viability,[6]; [28],29.4% (active)
same,viability,[6]; [29],22.1% (active)
same,viability,[6]; [30],57% (active)
same,viability,[6]; [31],17.9% (active)
same,viability,[6]; [32],29.6% (active)
same,viability,[6]; [33],24% (active)
same,viability,[6]; [34],46.5% (active)
same,viability,[6]; [35],15.9% (active)
same,viability,[6]; [36],25.2% (active)
same,viability,[6]; [37],24.3% (active)
same,viability,[6]; [38],46.3% (active)
same,viability,[6]; [39],14.6% (active)
same,viability,[6]; [40],52.3% (active)
same,viability,[6]; [41],41.6% (active)
same,viability,[6]; [42],43.6% (active)
same,viability,[6]; [43],17.3% (active)
CC1(C)[C@@H](O)C[C@H]2[C@](C)(O)[C@@H]3CCC4[C@@H](O)[C@@]3(C[C@@H](O)[C@@]21O)C[C@@]4(C)O,fold fluorescence,[4],2.34 [at 135 µM] (active)
CC(CCC(=O)O)CC(C)CC(C)C(=O)/C=C(\O)C(C)CC(C)C/C=C/C(C)C(O)C(C)C(O)CC1CCC(C)(C2CCC(C)(C(C)O)O2)O1 (centres undefined),fold fluorescence,[4],5.45 [at 70.5 µM] (inactive)
CC(C)[C@@H]1NC(=O)[C@H](C(C)C)OC(=O)[C@@H](C(C)C)NC(=O)[C@@H](C)OC(=O)[C@@H](C(C)C)NC(=O)[C@H](C(C)C)OC(=O)[C@@H](C(C)C)NC(=O)[C@@H](C)OC(=O)[C@H](C(C)C)NC(=O)[C@H](C(C)C)OC(=O)[C@H](C(C)C)NC(=O)[C@H](C)OC1=O,fold fluorescence,[4],7.5 [at 45 µM] (inactive)
O=C1CS[C@@H](c2ccccc2Cl)c2cc(Cl)ccc2N1,fold fluorescence,[4],10.4 [at 154.2 µM] (inactive)
CN1CCN(C(=O)OC2c3nccnc3C(=O)N2c2ccc(Cl)cn2)CC1 (centres undefined),period change,[7],-0.19 h (inactive)
same,z-score,[3]; [10],-0.0147 (inactive)
same,z-score,[3]; [11],0.36
O[C@@H]1[C@@H](O)[C@H](O)CN2CC[C@@H](O)[C@@H]12,fold fluorescence,[4],5.17 [at 264.3 µM] (inactive)
Cc1c(C(=O)c2cccc3ccccc23)c2cccc3c2n1[C@@H](CN1CCOCC1)CO3,fold fluorescence,[4],4.51 (inactive)
CCCCCCCCCCCCCCCCOC[C@H](O)COP(=O)([O-])OCC[N+](C)(C)C,fold fluorescence,[4],3.83 (inactive)
C=CC[C@]1(O)CC[C@H]2[C@@H]3CCC4=CC(=O)CCC4=C3C=C[C@@]21C,z-score,[3]; [10],0.712 (inactive)
same,z-score,[3]; [11],0.629
same,remaining NAD,[8],10 nM (inactive)
same,luciferase signal,[9],60 AU (inactive)
COC1=CC(=O)O[C@H](/C=C/c2ccccc2)C1,fold fluorescence,[4],3.69 [at 217.1 µM] (inactive)
O[C@@H]1[C@@H]2[C@@H](O)CCCN2C[C@@H]1O,fold fluorescence,[4],5.36 [at 288.7 µM] (inactive)
CC(C)[C@@]12O[C@@H]1[C@@H]1O[C@]13[C@]1(O[C@@H]1C[C@@H]1C4=C(CC[C@@]13C)C(=O)OC4)[C@@H]2O,viability,[6]; [12],33.2% (active)
same,viability,[6]; [13],23.2% (active)
same,viability,[6]; [14],11.8% (active)
same,viability,[6]; [15],6.41% (active)
same,viability,[6]; [16],19.5% (active)
same,viability,[6]; [17],15.4% (active)
same,viability,[6]; [18],12.6% (active)
same,viability,[6]; [19],7.08% (active)
same,viability,[6]; [20],8% (active)
same,viability,[6]; [21],7.6% (active)
same,viability,[6]; [22],13.9% (active)
same,viability,[6]; [23],8.9% (active)
same,viability,[6]; [24],10.1% (active)
same,viability,[6]; [25],8.03% (active)
same,viability,[6]; [26],12.6% (active)
same,viability,[6]; [27],8.76% (active)
same,viability,[6]; [28],9.57% (active)
same,viability,[6]; [29],9.36% (active)
same,viability,[6]; [30],11.1% (active)
same,viability,[6]; [31],9.41% (active)
same,viability,[6]; [32],9.16% (active)
same,viability,[6]; [33],10.5% (active)
same,viability,[6]; [34],12.1% (active)
same,viability,[6]; [35],8.22% (active)
same,viability,[6]; [36],9.48% (active)
same,viability,[6]; [37],10% (active)
same,viability,[6]; [38],9.34% (active)
same,viability,[6]; [39],8.5% (active)
same,viability,[6]; [40],9.2% (active)
same,viability,[6]; [41],8.72% (active)
same,viability,[6]; [42],10.3% (active)
same,viability,[6]; [43],6.87% (active)
